Data reported in PubChem BioAssay (EPA / NIEHS).
Several values for one entry are separate records, joined by “and”; a condition that tells them apart may be missing. Equal entries are not always repeated. Records with an inconclusive call do not appear. Some structures have more than one record in an assay (separate samples or runs), and their calls can disagree. Activity calls are given as the source filed them. How the source made its calls: active means hit-call score of the fitted dose curve at least 0.9, where 1 is the maximum; inconclusive means response in the unintended direction; inactive means score below 0.9.

Target: Estrogen receptor beta (Homo sapiens) (UniProt Q92731)
Sequence (Q92731 whole entry, looked up): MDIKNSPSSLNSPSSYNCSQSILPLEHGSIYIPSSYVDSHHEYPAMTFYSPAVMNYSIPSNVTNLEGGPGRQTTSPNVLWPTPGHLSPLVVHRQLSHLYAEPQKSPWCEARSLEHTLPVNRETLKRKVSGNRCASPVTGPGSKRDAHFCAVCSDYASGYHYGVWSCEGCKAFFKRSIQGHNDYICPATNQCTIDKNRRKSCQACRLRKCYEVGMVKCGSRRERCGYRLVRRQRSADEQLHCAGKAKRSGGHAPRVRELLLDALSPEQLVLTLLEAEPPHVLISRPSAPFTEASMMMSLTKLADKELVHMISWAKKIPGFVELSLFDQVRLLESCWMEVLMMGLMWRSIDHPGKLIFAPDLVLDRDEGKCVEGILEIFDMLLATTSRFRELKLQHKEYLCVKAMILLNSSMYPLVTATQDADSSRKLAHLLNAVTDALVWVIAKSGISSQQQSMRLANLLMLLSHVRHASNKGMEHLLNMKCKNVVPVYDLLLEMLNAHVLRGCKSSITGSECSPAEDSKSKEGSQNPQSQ
Assay: OT_ER_ERbERb_0480: Odyssey Thera (OT) 8-hour HEK293T Protein-Complementation Assay for Estrogen Receptor-beta/-beta Homodimer (AID 2283357);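 further: active means signal gain over DMSO baseline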
Method in brief: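 Fluorescence intensity, nuclear for agonists and nuclear plus cytoplasmic for antagonists, was quantified by laser scanning cytometry versus vehicle after 8 h treatment. The cells were HEK293T stably carrying ER beta LBD fragment-complementation partners.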

| SMILES | outcome |
| --- | --- |
| O=C(O)c1ccccc1C(c1ccc(O)cc1)c1ccc(O)cc1 | inactive |
| CCCCCCCCCCCCN1CCCC1=O | inactive |
| CCc1nn(C2CCCCC2)c2cc(C3(C#N)CCC(C(=O)O)CC3)ccc12 (stereo not drawn) | inactive |
| ClC1=C(Cl)C(Cl)(Cl)C(Cl)=C1Cl | inactive |
| OCCC(F)(F)C(F)(F)C(F)(F)C(F)(F)C(F)(F)C(F)(F)C(F)(F)C(F)(F)F | inactive |
| Cc1oc(-c2ccccc2)nc1CCOc1ccc(C[C@H](Nc2ccccc2C(=O)c2ccccc2)C(=O)O)cc1 | inactive |
| CCCCC(CC)COC(=O)CCCCC(=O)OCC(CC)CCCC (stereo not drawn) | inactive |
| CCN(CC)CCNc1ccc(CNC=O)c2sc3ccc(OC)cc3c(=O)c12 | inactive |
| C[C@@H]1C[C@H]2[C@@H]3CCC4=CC(=O)C=C[C@]4(C)[C@@]3(F)[C@@H](O)C[C@]2(C)[C@@]1(O)C(=O)COP(=O)(O)O | inactive |
| CC(=O)CC(C)(C)O | inactive |

Target: Retinoic acid receptor alpha (Homo sapiens) (UniProt P10276)
Sequence (P10276 whole entry, looked up): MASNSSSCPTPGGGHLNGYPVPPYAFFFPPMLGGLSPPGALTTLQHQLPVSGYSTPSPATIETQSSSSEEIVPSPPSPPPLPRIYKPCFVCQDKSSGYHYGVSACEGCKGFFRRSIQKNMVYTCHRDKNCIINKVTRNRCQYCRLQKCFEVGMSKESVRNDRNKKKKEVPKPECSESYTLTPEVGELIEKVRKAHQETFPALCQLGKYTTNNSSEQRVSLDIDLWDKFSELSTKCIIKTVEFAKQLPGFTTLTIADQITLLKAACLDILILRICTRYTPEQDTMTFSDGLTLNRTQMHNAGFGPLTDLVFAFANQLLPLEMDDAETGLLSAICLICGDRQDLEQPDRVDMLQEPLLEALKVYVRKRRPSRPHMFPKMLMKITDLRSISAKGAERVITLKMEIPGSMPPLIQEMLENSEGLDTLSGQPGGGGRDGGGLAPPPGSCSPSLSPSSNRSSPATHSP
Assay: NVS_NR_hRAR_Antagonist: NovaScreen (NVS) Nuclear Receptor Binding Assay for human Retinoic Acid Alpha Receptor Antagonism (RAR) (AID 2283358)
Method in brief: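 Cell-free TR-FRET binding assay with extracted human RARalpha in antagonist mode, read 2 h after dosing. Loss of signal was fitted relative to DMSO; the primary screen used 25 uM in duplicate, with concentration series on follow-up.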

| SMILES | AC50 | outcome |
| --- | --- | --- |
| CCCCCCCCCCCCCC[N+](C)(C)C | 28.3 µM (active) |  |
| CC(C)CCCCCCOC(=O)CCCCC(=O)OCCCCCCC(C)C |  | inactive |
| CC1=C(/C=C/C(C)=C/C=C/C(C)=C/C(=O)O)C(C)(C)CCC1 |  | inactive |

Target: human Peroxisome Proliferator-activated Receptor alpha (PPARa), PPARA (gene 5465) (UniProt Q07869)
Sequence (Q07869 whole entry, looked up): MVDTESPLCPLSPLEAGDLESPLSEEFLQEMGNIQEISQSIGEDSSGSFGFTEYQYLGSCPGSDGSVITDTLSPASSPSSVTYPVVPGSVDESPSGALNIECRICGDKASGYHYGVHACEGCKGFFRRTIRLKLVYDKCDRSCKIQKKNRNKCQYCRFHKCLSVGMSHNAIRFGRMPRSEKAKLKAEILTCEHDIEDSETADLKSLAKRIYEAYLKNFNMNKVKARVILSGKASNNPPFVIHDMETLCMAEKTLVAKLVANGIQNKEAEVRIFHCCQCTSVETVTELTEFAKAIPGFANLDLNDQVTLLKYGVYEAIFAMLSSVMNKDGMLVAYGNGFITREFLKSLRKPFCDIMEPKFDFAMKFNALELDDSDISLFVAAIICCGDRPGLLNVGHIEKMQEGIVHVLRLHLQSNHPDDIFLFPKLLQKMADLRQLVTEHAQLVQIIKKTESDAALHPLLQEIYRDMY
Assay: NVS_NR_hPPARa: NovaScreen (NVS) Nuclear Receptor Binding Assay for human Peroxisome Proliferator-activated Receptor alpha (PPARa) (AID 2283359);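 further: activity means loss of TR-FRET signal versus DMSO baseline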
Method in brief: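 Cell-free TR-FRET binding assay with extracted PPARα protein, read 1 h after dosing. Primary screen in duplicate at 25 uM, with actives retested in concentration series. Loss of signal versus DMSO.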

| SMILES | outcome | AC50 |
| --- | --- | --- |
| CCC(=C(c1ccc(O)cc1)c1ccc(OCCN(C)C)cc1)c1ccccc1 | inactive |  |
| Cc1cc(C)c(O)c(C)c1 | inactive |  |
| CC[C@H](c1ccc(O)cc1)[C@@H](CC)c1ccc(O)cc1 | inactive |  |
| CC1=C(/C=C/C(C)=C/C=C/C(C)=C/C(=O)O)C(C)(C)CCC1 | inactive |  |
| CC#C[C@]1(O)CC[C@H]2[C@@H]3CCC4=CC(=O)CCC4=C3[C@@H](c3ccc(N(C)C)cc3)C[C@@]21C | inactive | 41.9 µM (active) |

Target: PGR (gene 5241) (UniProt P06401)
Sequence (P06401 whole entry, looked up): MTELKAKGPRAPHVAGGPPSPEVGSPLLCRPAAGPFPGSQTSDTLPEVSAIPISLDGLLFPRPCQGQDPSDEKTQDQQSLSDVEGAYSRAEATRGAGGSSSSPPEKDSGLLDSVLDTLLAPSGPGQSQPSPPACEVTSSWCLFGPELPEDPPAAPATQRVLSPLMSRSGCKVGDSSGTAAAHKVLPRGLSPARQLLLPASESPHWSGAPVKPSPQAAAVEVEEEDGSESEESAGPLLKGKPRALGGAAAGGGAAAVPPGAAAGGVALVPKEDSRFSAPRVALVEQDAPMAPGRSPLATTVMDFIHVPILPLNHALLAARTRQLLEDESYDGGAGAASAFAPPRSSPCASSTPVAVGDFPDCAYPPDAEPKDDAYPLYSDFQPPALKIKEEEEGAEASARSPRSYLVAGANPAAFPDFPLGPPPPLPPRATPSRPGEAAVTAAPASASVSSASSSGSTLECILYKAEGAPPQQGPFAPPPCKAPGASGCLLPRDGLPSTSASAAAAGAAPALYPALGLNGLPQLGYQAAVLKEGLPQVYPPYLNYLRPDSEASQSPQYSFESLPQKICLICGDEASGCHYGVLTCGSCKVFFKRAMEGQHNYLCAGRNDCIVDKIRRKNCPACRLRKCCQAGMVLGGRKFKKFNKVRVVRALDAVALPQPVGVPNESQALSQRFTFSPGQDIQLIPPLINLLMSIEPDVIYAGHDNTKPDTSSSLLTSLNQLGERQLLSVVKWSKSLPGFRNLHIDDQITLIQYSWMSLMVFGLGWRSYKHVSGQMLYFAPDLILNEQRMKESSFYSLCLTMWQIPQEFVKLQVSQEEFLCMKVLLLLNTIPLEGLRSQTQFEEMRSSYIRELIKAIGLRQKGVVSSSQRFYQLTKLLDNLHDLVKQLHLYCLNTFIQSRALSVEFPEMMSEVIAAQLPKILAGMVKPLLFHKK
Assay: NVS_NR_hPR: NovaScreen (NVS) Nuclear Receptor Binding Assay for human Progestron Receptor (PR) (AID 2283360);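 further: active means loss of bound radioligand signal versus DMSO baseline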
Method in brief: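 Radioligand competition binding on receptor extracted from T47D cells, read by scintillation counting 18 h after dosing. Loss of signal versus DMSO; primary screen in duplicate at 25 uM, actives followed in concentration series.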

| SMILES | AC50 | outcome |
| --- | --- | --- |
| CCCCCCCCCCCCCC[N+](C)(C)C | 39300 nM (active) |  |
| CCC(=C(c1ccc(O)cc1)c1ccc(OCCN(C)C)cc1)c1ccccc1 | 852 nM (active) |  |
| COC(=O)CCCCC(=O)OC |  | inactive |
| CC[C@H](c1ccc(O)cc1)[C@@H](CC)c1ccc(O)cc1 | 431 nM (active) |  |
| CCCOc1sc(C(=O)N2CCC(c3cc(CN)ccc3F)CC2)c(C)c1Br |  | inactive |

Target: Retinoic acid receptor alpha (Homo sapiens) (UniProt P10276)
Assay: NVS_NR_hRARa_Agonist: NovaScreen (NVS) Nuclear Receptor Binding Assay for human Retinoic Acid Alpha Receptor Agonism (RAR) (AID 2283361)
Method in brief: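 Cell-free TR-FRET binding readout with extracted receptor protein, read 2 hours after dosing; gain-of-signal fitted relative to DMSO. Screened in duplicate at 25 uM, actives then run in concentration-response.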

| SMILES | outcome | AC50 |
| --- | --- | --- |
| CC(C)CCCCCCOC(=O)CCCCC(=O)OCCCCCCC(C)C | inactive |  |
| CCCCC(CC)COC(=O)CCCCC(=O)OCC(CC)CCCC (stereo not drawn) | inactive |  |
| CCN(CC)CCNc1ccc(CNC=O)c2sc3ccc(OC)cc3c(=O)c12 |  | 8.9 µM (active) |
| O=c1c(-c2ccc(O)cc2)coc2cc(O)ccc12 | inactive | 1.06 µM (active) and 6.6 µM (active) |

Target: human Thyroid Receptor Alpha (TRa), THRA (gene 7067) (UniProt P10827)
Sequence (P10827 whole entry, looked up): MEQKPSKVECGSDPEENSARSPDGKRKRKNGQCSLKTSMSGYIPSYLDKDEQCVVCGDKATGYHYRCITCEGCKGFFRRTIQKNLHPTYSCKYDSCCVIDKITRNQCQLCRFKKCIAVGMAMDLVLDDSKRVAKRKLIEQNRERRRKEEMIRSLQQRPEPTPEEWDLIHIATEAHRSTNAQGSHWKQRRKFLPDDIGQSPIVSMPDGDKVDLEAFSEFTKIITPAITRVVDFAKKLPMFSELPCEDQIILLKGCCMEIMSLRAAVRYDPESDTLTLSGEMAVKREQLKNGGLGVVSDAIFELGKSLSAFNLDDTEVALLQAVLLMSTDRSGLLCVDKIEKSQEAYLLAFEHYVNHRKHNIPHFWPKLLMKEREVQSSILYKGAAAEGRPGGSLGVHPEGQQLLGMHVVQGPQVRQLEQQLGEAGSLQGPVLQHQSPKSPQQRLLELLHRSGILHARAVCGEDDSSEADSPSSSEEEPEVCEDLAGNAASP
Assay: NVS_NR_hTRa_Antagonist: NovaScreen (NVS) Nuclear Receptor Binding Assay for human Thyroid Receptor Alpha Antagonism (TRa) (AID 2283362);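 further: activity is loss of signal relative to DMSO baseline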
Method in brief: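 AlphaLISA chemiluminescent immunoassay readout, taken 1 h post-dosing in a cell-free system with extracted protein. Activity was scored as signal loss against DMSO negative control, from duplicate single-concentration (25 uM) testing followed by concentration-response follow-up.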

| SMILES | outcome | AC50 |
| --- | --- | --- |
| c1ccc2cc3c(ccc4ccccc43)cc2c1 | inactive |  |
| CCC(=C(c1ccc(O)cc1)c1ccc(OCCN(C)C)cc1)c1ccccc1 | inactive |  |
| CC(=O)NC1(c2cccc(F)c2)CCN(CC[C@@]2(c3ccc(Cl)c(Cl)c3)CN(c3ccccc3)C(=O)CO2)CC1 |  | 20.8 µM (active) |
| CCN(CC)CCNc1ccc(CNC=O)c2sc3ccc(OC)cc3c(=O)c12 |  | 15.1 µM (active) |
| CC#C[C@]1(O)CC[C@H]2[C@@H]3CCC4=CC(=O)CCC4=C3[C@@H](c3ccc(N(C)C)cc3)C[C@@]21C | inactive | 29.9 µM (active) |

Target: Glucocorticoid receptor (Homo sapiens) (UniProt P04150)
Sequence (P04150 whole entry, looked up): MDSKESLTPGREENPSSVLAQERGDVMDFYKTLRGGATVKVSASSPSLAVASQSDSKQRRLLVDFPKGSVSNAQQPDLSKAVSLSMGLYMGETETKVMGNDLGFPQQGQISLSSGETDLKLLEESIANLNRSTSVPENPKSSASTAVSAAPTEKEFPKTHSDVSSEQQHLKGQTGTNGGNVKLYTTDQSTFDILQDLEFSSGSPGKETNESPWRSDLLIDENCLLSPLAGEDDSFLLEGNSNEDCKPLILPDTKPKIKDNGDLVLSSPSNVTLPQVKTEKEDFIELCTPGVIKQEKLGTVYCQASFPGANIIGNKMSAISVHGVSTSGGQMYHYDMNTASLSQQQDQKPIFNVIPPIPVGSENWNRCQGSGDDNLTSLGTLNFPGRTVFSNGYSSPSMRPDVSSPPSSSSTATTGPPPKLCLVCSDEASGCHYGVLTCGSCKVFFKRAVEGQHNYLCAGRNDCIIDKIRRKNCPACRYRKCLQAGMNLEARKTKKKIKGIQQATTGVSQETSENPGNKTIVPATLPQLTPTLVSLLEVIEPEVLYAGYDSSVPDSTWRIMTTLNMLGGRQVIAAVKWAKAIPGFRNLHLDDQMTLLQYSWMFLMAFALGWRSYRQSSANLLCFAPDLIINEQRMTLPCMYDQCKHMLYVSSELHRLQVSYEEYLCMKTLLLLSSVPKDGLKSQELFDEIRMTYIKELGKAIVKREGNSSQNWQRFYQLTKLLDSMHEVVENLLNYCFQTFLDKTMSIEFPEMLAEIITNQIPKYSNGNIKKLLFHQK
Assay: NVS_NR_hGR: NovaScreen (NVS) Nuclear Receptor Binding Assay for human Glucocorticoid Receptor (GR) (AID 2283363);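 on AC50: activity is loss of specific radioligand binding signal relative to DMSO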
Method in brief: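 Cell-free radioligand displacement assay on extracted human GR, read 16 h after dosing by filter-based scintillation counting. Screened in duplicate at 25 uM, then concentration series for actives; loss of signal versus DMSO baseline.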

| SMILES | AC50 | outcome |
| --- | --- | --- |
| CCCCCCCCCCCCCC[N+](C)(C)C | 6.85 µM (active) and 29.1 µM (active) |  |
| O=C1OC2(c3ccccc31)c1cc(Br)c(O)c(Br)c1Oc1c2cc(Br)c(O)c1Br | 20.9 µM (active) |  |
| O=C(O)c1ccccc1C(c1ccc(O)cc1)c1ccc(O)cc1 | 10.2 µM (active) |  |
| CC(C)CCCCCCOC(=O)CCCCC(=O)OCCCCCCC(C)C |  | inactive |
| CC(=O)NC1(c2cccc(F)c2)CCN(CC[C@@]2(c3ccc(Cl)c(Cl)c3)CN(c3ccccc3)C(=O)CO2)CC1 |  | inactive |
| CCN(CC)CCNc1ccc(CNC=O)c2sc3ccc(OC)cc3c(=O)c12 |  | inactive |
| CCCOc1sc(C(=O)N2CCC(c3cc(CN)ccc3F)CC2)c(C)c1Br | 15 µM (active) |  |
| CC(O)CO (stereo not drawn) |  | inactive |
| C[C@@H]1C[C@H]2[C@@H]3CCC4=CC(=O)C=C[C@]4(C)[C@@]3(F)[C@@H](O)C[C@]2(C)[C@@]1(O)C(=O)COP(=O)(O)O |  | inactive |
| CC#C[C@]1(O)CC[C@H]2[C@@H]3CCC4=CC(=O)CCC4=C3[C@@H](c3ccc(N(C)C)cc3)C[C@@]21C |  | inactive |

Target: Nuclear receptor subfamily 1 group I member 2 (Homo sapiens) (UniProt O75469)
Sequence (O75469 whole entry, looked up): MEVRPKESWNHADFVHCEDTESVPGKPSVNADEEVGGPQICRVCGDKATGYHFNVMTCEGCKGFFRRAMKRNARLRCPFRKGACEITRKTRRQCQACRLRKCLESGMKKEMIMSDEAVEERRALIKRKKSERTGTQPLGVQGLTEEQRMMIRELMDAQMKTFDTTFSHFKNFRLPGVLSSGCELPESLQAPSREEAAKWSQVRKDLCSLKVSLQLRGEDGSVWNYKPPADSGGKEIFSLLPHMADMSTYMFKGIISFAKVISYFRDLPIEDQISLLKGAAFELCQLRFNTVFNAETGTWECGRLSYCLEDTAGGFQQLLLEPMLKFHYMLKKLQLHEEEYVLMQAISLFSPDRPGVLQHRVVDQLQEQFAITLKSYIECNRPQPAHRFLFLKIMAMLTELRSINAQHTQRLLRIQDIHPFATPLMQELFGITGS
Assay: NVS_NR_hPXR: NovaScreen (NVS) Nuclear Receptor Binding Assay for human Pregnane X Receptor (PXR) (AID 2283365);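 further: a drop in FRET signal versus DMSO baseline means the compound binds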
Method in brief: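 TR-FRET signal read at 2 h in a cell-free human PXR binding format. DMSO served as negative control and baseline; activity scored as signal loss. Single-concentration duplicate screen (25 uM), then concentration-response follow-up.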

| SMILES | outcome | AC50 |
| --- | --- | --- |
| c1ccc2cc3c(ccc4ccccc43)cc2c1 | inactive |  |
| COCC(C)OCC(C)O (stereo not drawn) | inactive |  |
| CCC(=C(c1ccc(O)cc1)c1ccc(OCCN(C)C)cc1)c1ccccc1 | inactive | 1.85 µM (active) |
| O=C(O)c1ccccc1C(c1ccc(O)cc1)c1ccc(O)cc1 | inactive |  |
| ClC1=C(Cl)C(Cl)(Cl)C(Cl)=C1Cl |  | 40.8 µM (active) |
| CC[C@H](c1ccc(O)cc1)[C@@H](CC)c1ccc(O)cc1 | inactive |  |
| CC#C[C@]1(O)CC[C@H]2[C@@H]3CCC4=CC(=O)CCC4=C3[C@@H](c3ccc(N(C)C)cc3)C[C@@]21C | inactive |  |
